SW480 rereplic: DNA re-replication induction in SW480 cells; SW480 DNA re-replication, Hoechst DNA content imaging, 48 h; Potency, µM (titrated, usually from 46.1 µM), inactives show at the highest dose re-replication activation, usual class: activators; AID 624297; 340,000 tested, 1.8% active; further: potency means the concentration at half of the fitted maximal effect; % of control where 0% means no effect; nearly all actives have a fitted effect of over 55% in size
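Image-based read-out: total Hoechst fluorescence of nuclei (405 nm excitation, 500-530 nm emission), with hits raising the fraction of high-intensity nuclei. SW480 colon cells incubated 48 hr with compounds at 37 C.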
IL-1B inflam inh: inhibitors of inflammasome signaling (IL-1 beta secretion). 360,000 tested, 4.7% active. activity change, % at 57.5 µM. THP-1 LPS/ATP IL-1B secretion, AlphaLISA, 16 h; hits give low values; in the data active means activity change below about -50%; inconclusive means mostly about -30% to -49%; further: on the % scale 0 is the no-effect control and ±100 the full control effect
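Secreted IL-1B measured by AlphaLISA bead assay after 16 h compound exposure of THP-1 cells; compounds (final up to 57.5 uM) added 1 h before LPS (250 ng/mL) and ATP (1.25 mM) stimulation; lower signal means less secretion.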
MCF10A rerep: DNA re-replication induction in MCF 10a cells | MCF 10A DNA re-replication, Hoechst nuclear intensity, 48 h | Potency, µM (doses to about 46.1 µM), inactives show top-dose activity, positive = re-replication, actives largely listed as activators | 350,000 tested, 2.9% active; further: potency means the concentration at half of the fitted maximal effect; % of control where 0% means no effect; nearly all actives have a fitted effect of over 50% in size
KB-3-1 cytotox: kills parental KB-3-1 adenocarcinoma cells | KB-3-1 viability, CellTiter-Glo ATP luminescence, 72 h | Potency, µM (top dose mostly 46.1 µM), hits mostly cytotoxic | 400,000 tested, 1.4% active; further: potency means the concentration at half of the fitted maximal effect; on the % scale 0 is the no-effect control and ±100 the full control effect; nearly all actives have a fitted effect of over 60% in size
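Parental KB-3-1 adenocarcinoma cells in phenol-red-free DMEM with 10% FBS were pin-treated with compounds at several concentrations, incubated 72 h at 37 °C, and viability read by CellTiter-Glo luminescence; concentration-effect curves were fitted after normalization.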
KB-V1 cytotox: kills drug-selected multidrug resistant KB-V1 cells; KB-V1 MDR cells viability, CellTiter-Glo, 72 h; Potency, µM (doses to about 46.1 µM), hits mostly cytotoxic; 400,000 tested, 3.4% active; AID 1347076; further: potency means the concentration at half of the fitted maximal effect; on the % scale 0 is the no-effect control and ±100 the full control effect; nearly all actives have a fitted effect of over 60% in size
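qHTS viability screen in drug-selected KB-V1 MDR cells: 72 h compound treatment at 37 degrees C, ATP luminescence end point.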
Starred values were filed as active, the others as inactive; i = inactive; ? = inconclusive; . = not tested or not shown; ! = a repeat was not active. Rows were chosen to be rich in hits. Some 9.9% of all compounds tested hit in one or more screens of this group. Unless noted, the call rests on the fitted dose curve; in most records, active means well fitted curve in the direction sought with a large enough effect; inconclusive means small, poorly fitted or top-dose-only effect, or another doubt; inactive means no such curve, though single readings can be large; an effect the other way counts as inactive or inconclusive.

SMILES	SW480 rereplic	IL-1B inflam inh	MCF10A rerep	KB-3-1 cytotox	KB-V1 cytotox
Cc1ccn2cc(-c3cccc(NS(C)(=O)=O)c3)nc2c1	-0.4%	?	-13.2%	i	i
CCOC(=O)c1nnc(-c2ccc(C)cc2)nc1Oc1ccc(Cl)cc1Cl	-7.2%	-28.0	?	i	i
CNCCCC12CCC(c3ccccc31)c1ccccc12	?	-56.1*!	?	?	?
Cc1ccc(-n2cc(CN3CCC(O)(c4ccccn4)CC3)c(-c3ccc(F)cc3)n2)cc1	?	-103.0*	?	i	?
CCN(C(=O)c1cc2c(=O)[nH]c3ccc(C)cc3c2s1)c1cccc(C)c1	?	11.7	?	i	i
Cc1ccc(C2(C)NC(=O)N(CC(=O)c3ccc(Cl)s3)C2=O)cc1 (stereo not given)	-2.8%	-8.8	-0.2%	i	20.6µM*
O=C(NC1CCN(Cc2ccccc2)CC1)c1ccccc1	-11.9%	-2.9	-3.3%	i	i
Cc1ccc(NC(=O)CSc2nc(O)c(Cc3ccccc3)c(=O)n2-c2ccccc2)cc1	1.9%	0.0	1.7%	i	i
COCCCn1c(SCC(=O)N2CCOCC2)nc2cc(Cl)ccc2c1=O	1.1%	-25.6	-7.9%	i	?
CN(CC(=O)N1CCCC1)S(=O)(=O)c1ccc2ccccc2c1	-6.6%	-24.2	-8.7%	i	i
CO/N=C/NC(=O)Cc1cn(-c2ncc(C(F)(F)F)cc2Cl)c2ccccc12	2.3%	-24.0	-14.6%	?	13µM*
O=c1cc(-c2ccncc2)oc2c1ccc1ccccc12	17.0%	-83.4*	18.8%	i	?
O=C(Nc1ccc2c(c1)OCCO2)N1CCN(c2ccc(F)cc2)CC1	1.5%	-5.5	9.5%	?	20.6µM*
COc1ccc(NCc2nnc(SCC(=O)Nc3nc(-c4ccccc4)cs3)n2-c2ccccc2)cc1	?	46.4	10.3µM*	13µM*	i
COC(=O)c1c(NC(=O)CN2C(=O)c3ccccc3C2=O)sc(Cc2ccc3c(c2)OCO3)c1C	1.6%	-27.2	-0.3%	i	i
O=C(CN1CCN(c2ccccc2)CC1)NC(=O)NCc1ccco1	2.4%	-5.5	0.5%	i	?
CN(C(=O)c1nn(C)c2c1CS(=O)(=O)c1ccccc1-2)c1cccc(Cl)c1	0.8%	0.7	-0.2%	i	?
Cc1cc(C)c(C)c(OCCNCc2ccccc2)c1	-19.6%	-93.3*	?	i	?
COc1ccc(NCc2nnc(SCc3ccc(Cl)cc3)n2-c2ccccc2)cc1	?	-52.6*	?	?	?
Cc1c(CCOC(=O)c2cc([N+](=O)[O-])cc([N+](=O)[O-])c2)sc[n+]1CC(=O)c1ccc(Br)cc1	19.0%	-97.2*	4.2%	i	?
CCn1c(/C=C/c2ccccc2)nc2ccccc21	?	-7.7	?	i	?
Cc1ccc(OCCCCN2CCC(C)CC2)c(Br)c1	4.5%	-28.5	15.1%	i	?
O=S(Cc1ccc(Cl)cc1)CC(O)(c1ccccc1)c1ccccc1 (stereo not given)	-12.8%	14.1	0.1%	i	i
O=C(c1nnsc1S(=O)c1ccc(Cl)cc1)N1CCOCC1 (stereo not given)	3.1%	-104.4*	17.9%	?	13µM*
Cc1cc(NC(=O)CSc2nc(-c3cccs3)nc3ccccc23)no1	5.8µM*	26.3	14.6µM*	5.8µM*	?
SMILES	SW480 rereplic	IL-1B inflam inh	MCF10A rerep	KB-3-1 cytotox	KB-V1 cytotox
Cc1ccc(-c2cc(C(F)F)nc(S(C)(=O)=O)n2)cc1	?	-102.2*	4.11µM*	?	?
Cc1ccc(Cl)cc1N1CCN(C(=O)CCCCCn2c(=O)[nH]c3ccccc3c2=O)CC1	.	.	.	i	i
CCOC(=O)c1nc(Nc2ccc(C(=O)OCC(C)C)cc2)c2ccccc2n1	.	.	.	i	i
CCCNC(=O)c1cc(C2CCCCN2C(=O)c2ccc(NC(C)=O)cc2)on1 (stereo not given)	.	-2.2	.	i	i
COC(=O)c1ccc(-c2ccc(F)cc2)nc1C	29.1µM*	-5.8	-5.6%	i	i
COc1cc(/C=N/Nc2ccc(F)cc2F)cc(OC)c1O	-0.2%	-88.8*	16.4µM*	i	i
O=C1OCCN1C(=O)[C@H]1[C@H](c2ccccc2)C(c2ccc(F)cc2)=NN1c1ccc(Br)cc1	23.1µM*	-16.3	9.2µM*	i	i
Brc1ccc2nc(N3CCN(c4ccccc4)CC3)sc2c1	-3.9%	-73.9*	-2.8%	i	i
CC(=O)Nc1cccc(OC2=NS(=O)(=O)c3ccccc32)c1	.	.	.	i	i
CCCCOc1ccc(-c2nnn(CC(=O)NCCc3c[nH]c4ccccc34)n2)cc1	-1.2%	-20.4	?	i	16.4µM*
Cc1cc2oc(=O)cc(Cn3ncc(Cl)c(Cl)c3=O)c2cc1Cl	2.59µM*	-100.9*	7.31µM*	13µM*	?
COc1ccc(CCC(=O)Nc2cc([N+](=O)[O-])ccc2OC)cc1	-15.3%	5.3	-51.1%	i	20.6µM*
CCCCNc1c(-c2ccc(OC)c(SC3CCCCC3)c2)nc2ccc(C)cn12	105.2%	-58.8*	7.31µM*	?	?
c1cnc2ncc3sccc3c2c1	16.4µM*	11.5	-6.6%	i	i
CCn1c(Cn2nnc(-c3ccccc3)n2)nnc1SCC(=O)Nc1ccc(C(C)=O)cc1	-0.9%	-5.6	10.0%	i	i
CCn1cc(C(=O)N[C@@H](CC(C)C)C(=O)NCCCn2ccnc2)c(=O)c2cc3c(cc21)OCO3	13µM*	1.8	1.1%	i	i
O=c1[nH]cnc2c1ncn2C1OC(CO)CC1F (stereo not given)	.	28.2	.	i	i
CN(C)C(=S)NC(=S)Nc1ccc2ccccc2c1	17.5%	46.2	?	?	18.4µM*
CCc1nc2c(OCc3ccc(C(F)(F)F)cc3)cccn2c1N(C=O)Cc1ccc(OC)cc1	.	-72.2*	.	?	?
CCOc1ccc(Oc2ccc(NS(=O)(=O)c3cc(C(=O)O)ccc3Cl)cc2)cc1	-2.5%	45.0	-1.5%	i	i
COC(=O)c1ccc(Oc2cc(C)nc(Cl)n2)cc1	?	16.6	0.3%	i	i
COc1ccc(NC(=O)CN(C)C2CCCCC2)c([N+](=O)[O-])c1	2.4%	-3.7	?	i	i
CCOC(=O)c1ccccc1NC(=O)c1ccc(F)cc1	4.7%	-24.4	-11.4%	i	i
CC(C)OC(=O)c1c(N)n(CCCN2CCOCC2)c2nc3ccccc3nc12	?	-11.2	0.5%	i	i
Cc1cc(C(=O)N2CCC(Cc3ccccc3)CC2)c(C)o1	2.5%	-87.2*	7.2%	i	i

Screening data deposited in PubChem by National Center for Advancing Translational Sciences (NCATS).
